Test results published in PubChem BioAssay (NCATS).
Results filed as inconclusive are left out. Active and inactive are the calls of the source. Calls come from the whole dose curve; as a rule, active = well fitted curve in the direction sought with a large enough effect; inconclusive = small, poorly fitted or top-dose-only effect, or another doubt; inactive = no such curve, though single readings can be large; an effect the other way counts as inactive or inconclusive. *1 amine or outer side, *2 acyl side, *3 side chain or, on linkers, in order; H or OH if unused. Where a SMILES comes first, the peptide text is derived from it. Bridges are numbered along the chain shown (N, C = ends). [ ]: non-standard residue; d: D form. The star is where a group is joined. ξ: configuration not given here. X10 = NC1=NCCC(C(N[*:1])C(=O)[*:2])N1; ΔAla(3-NHCONH2) = NC(=O)NC=C(N)C(=O)O; ξβ3hOrn = NCCCC(N)CC(=O)*; Dap = NC[CH](N)C(=O)O

Legend:
[1] = qHTS of pediatric cancer cell lines to identify multiple opportunities for drug repurposing: Primary screen for OHS-50 cells (AID 1347103); note: nearly all actives have a fitted effect of over 40% in size; note: potency is the fitted concentration of half-maximal effect;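 for activity change, negative = cytotoxic: plate controls were DMSO neutral control for no effect and bortezomib positive control for full effect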
Summary of the method: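 Cells (500-1,000/well) rested 5 h, then received compounds for 48 h; metabolically active cells were measured by CellTiter-Glo luminescence. Final concentrations spanned up to 46 µM (MIPE, 11-point) or 0.59 nM-46 µM (NPC, 8-point) in primary screens, 11-point in follow-ups.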

[2] = qHTS of pediatric cancer cell lines to identify multiple opportunities for drug repurposing: Primary screen for RD cells (AID 1347104);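 note: plate controls were DMSO for no effect and bortezomib for full effect; nearly all actives have a fitted effect of over 55% in size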
Summary of the method: (§1)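 Quantitative HTS format: each compound titrated (MIPE 11 points from 0.78 nM, NPC 8 points from 0.59 nM) onto cells plated 5 hours earlier. After 48 h at 37 degrees C, CellTiter-Glo luminescence was recorded.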

[3] = qHTS of pediatric cancer cell lines to identify multiple opportunities for drug repurposing: Primary screen for MG 63 (6-TG R) cells (AID 1347105); note: nearly all actives have a fitted effect of over 50% in size; note: potency is the fitted concentration of half-maximal effect; for activity change, negative = cytotoxic: % is set by controls: 0 for no effect and ±100 for the full control effect
Summary of the method: as §1

[4] = qHTS of pediatric cancer cell lines to identify multiple opportunities for drug repurposing: Primary screen for control Hh wild type fibroblast cells (AID 1347106);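 note: series mostly up to about 46 µM; % is set by controls: 0 for no effect and ±100 for the full control effect; a drop in luminescence marks cytotoxicity and a rise apparent proliferation; nearly all actives have a fitted effect of over 55% in size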
Summary of the method: (§2)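 Viability after 48 h compound treatment at 37C, 500-1,000 cells/well, read as ATP luminescence with CellTiter-Glo. Primary screens used 11-point (MIPE, 0.78 nM-46 µM) or 8-point (NPC, 0.59 nM-46 µM) final concentrations; follow-up screens used 11-point dilutions.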

[5] = qHTS of pediatric cancer cell lines to identify multiple opportunities for drug repurposing: Primary screen for Rh30 cells (AID 1347107); note: series mostly up to about 46 µM; % is set by controls: 0 for no effect and ±100 for the full control effect; nearly all actives have a fitted effect of over 75% in size
Summary of the method: as §2

[6] = qHTS of pediatric cancer cell lines to identify multiple opportunities for drug repurposing: Primary screen for Rh41 cells (AID 1347108);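 note: series mostly up to about 46 µM; luminescence drop marks cytotoxic hits; nearly all actives have a fitted effect of over 70% in size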
Summary of the method: as §1

CC(=O)N1CCN(c2ccc(O)cc2)CC1
inactive: Potency [1] | Potency [2] | Potency [3] | Potency [4] | Potency [5] | Potency [6]

CC(=O)OC/C=C(C)/C=C/C=C(C)/C=C/C1=C(C)CCCC1(C)C
inactive: Potency [1] | Potency [2] | Potency [3] | Potency [4] | Potency [5] | Potency [6]

O=P(O)(O)OCC(O)CO (stereo not given)
inactive: Potency [1] | Potency [2] | Potency [3] | Potency [4] | Potency [5] | Potency [6]

CN1Cc2cc(C(=O)N3CCC(C4CCNCC4)CC3)ccc2NC(CC(=O)O)C1=O (stereo not given)
inactive: Potency [1] | Potency [2] | Potency [3] | Potency [4] | Potency [5] | Potency [6]

CC(CC(C#N)(c1ccccc1)C(C)C)N(C)C (stereo not given)
inactive: Potency [1] | Potency [2] | Potency [3] | Potency [4] | Potency [5] | Potency [6]

COc1cc(C(=O)OC(COCCC(C)C)CN2CCOCC2)cc(OC)c1OC (stereo not given)
inactive: Potency [1] | Potency [2] | Potency [3] | Potency [4] | Potency [5] | Potency [6]

CC(C)OP(=O)(CP(=O)(OC(C)C)OC(C)C)OC(C)C
inactive: Potency [1] | Potency [2] | Potency [3] | Potency [4] | Potency [5] | Potency [6]

CN1[C@@H]2CC[C@H]1CC(NC(=O)n1c(=O)[nH]c3ccccc31)C2 (stereo not given in full)
inactive: Potency [1] | Potency [2] | Potency [3] | Potency [4] | Potency [5] | Potency [6]

NCC(=O)O
inactive: Potency [1] | Potency [2] | Potency [3] | Potency [4] | Potency [5] | Potency [6]

CN1CCCN=C1/C=C/c1cccs1
inactive: Potency [1] | Potency [2] | Potency [3] | Potency [4] | Potency [5] | Potency [6]

Cc1cnc(NS(=O)(=O)c2ccc(N)cc2)nc1
inactive: Potency [1] | Potency [2] | Potency [3] | Potency [4] | Potency [5] | Potency [6]

Oc1cccc2[nH]ccc12
inactive: Potency [1] | Potency [2] | Potency [3] | Potency [4] | Potency [5] | Potency [6]

O=C(NN1CCCC1)NS(=O)(=O)c1ccc(Cl)cc1
inactive: Potency [1] | Potency [2] | Potency [3] | Potency [4] | Potency [5] | Potency [6]

COc1cc(C=O)ccc1O
inactive: Potency [1] | Potency [2] | Potency [3] | Potency [4] | Potency [5] | Potency [6]

O=C(O)Cc1ccccc1Oc1ccc(Cl)cc1Cl
inactive: Potency [1] | Potency [2] | Potency [3] | Potency [4] | Potency [5] | Potency [6]

O=C(CCCCC(=O)Nc1c(I)cc(I)c(C(=O)O)c1I)Nc1c(I)cc(I)c(C(=O)O)c1I
inactive: Potency [1] | Potency [2] | Potency [3] | Potency [4] | Potency [5] | Potency [6]

NS(=O)(=O)c1ccc(N2CCCCS2(=O)=O)cc1
inactive: Potency [1] | Potency [2] | Potency [3] | Potency [4] | Potency [5] | Potency [6]

O=C1NC(c2ccccc2)(c2ccccc2)C(=O)N1COP(=O)(O)O
inactive: Potency [1] | Potency [2] | Potency [3] | Potency [4] | Potency [5] | Potency [6]

Cc1cc(O)c(C)c(C)c1O
inactive: Potency [1] | Potency [2] | Potency [3] | Potency [4] | Potency [5] | Potency [6]

[O-][n+]1cccc(/C(Cl)=N/OC[C@@H](O)CN2CCCCC2)c1
inactive: Potency [1] | Potency [2] | Potency [3] | Potency [4] | Potency [5] | Potency [6]

CN1N=C(C(N)=O)CCC1=O
inactive: Potency [1] | Potency [2] | Potency [3] | Potency [4] | Potency [5] | Potency [6]

CN1CCN(N)CC1
inactive: Potency [1] | Potency [2] | Potency [3] | Potency [4] | Potency [5] | Potency [6]

NCCCC(N)CC(=O)NCC1NC(=O)C(CO)NC(=O)C(N)CNC(=O)C(C2CCN=C(N)N2)NC(=O)C(=CNC(N)=O)NC1=O (stereo not drawn) (H-[Dap]S[Dap](ξβ3hOrn)[ΔAla(3-NHCONH2)][X10]; lactam 1-C; configuration not given here)
inactive: activity change, negative = cytotoxic [1] 13.9% [at 0.73 µM] | activity change, negative = cytotoxic [2] 2.79% [at 0.597 µM] | activity change, negative = cytotoxic [3] -12% [at 0.597 µM] | activity change, negative = cytotoxic [4] 5.88% [at 0.597 µM] | activity change, negative = cytotoxic [5] 22.4% [at 0.597 µM] | activity change, negative = cytotoxic [6] 17.6% [at 0.597 µM]

N[C@@H](Cc1cc(I)c(O)c(I)c1)C(=O)O
inactive: Potency [1] | Potency [2] | Potency [3] | Potency [4] | Potency [5] | Potency [6]

CC(C)C(=O)Nc1cccc(C(F)(F)F)c1
inactive: Potency [1] | Potency [2] | Potency [3] | Potency [4] | Potency [5] | Potency [6]

O=C(C1CCCCC1)N1CC(=O)N2CCCc3ccccc3C2C1 (stereo not given)
inactive: Potency [1] | Potency [2] | Potency [3] | Potency [4] | Potency [5] | Potency [6]

O=C1Nc2ccccc2C1(c1ccc(O)cc1)c1ccc(O)cc1
active: Potency [1] 872 nM | Potency [3] 133 nM
inactive: Potency [2] | Potency [4] | Potency [5] | Potency [6]

CCS(=O)(=O)c1ccc(OC)c(C(=O)OC)c1
inactive: Potency [1] | Potency [2] | Potency [3] | Potency [4] | Potency [5] | Potency [6]

CC1CCCCN1CCCOC(=O)c1ccc(OC2CCCCC2)cc1 (stereo not given)
inactive: Potency [2] | Potency [3] | Potency [4] | Potency [5] | Potency [6]
active: Potency [1] 24600 nM

CC(C)NC(=O)c1ccc(C=O)cc1
inactive: Potency [1] | Potency [2] | Potency [3] | Potency [4] | Potency [5] | Potency [6]
